This is a sample that favours compounds with a hit; in the whole collection about 10% have one here.
BAZ2B inh: qHTS Assay for Inhibitors of BAZ2B; Bromodomain adjacent to zinc finger domain protein 2B (Homo sapiens), Q9UIF8; AlphaScreen BAZ2B-H3K14Ac peptide displacement; Potency, µM (series often up to 114 µM), for inactives: at the highest dose activity change, negative = inhibition, actives largely listed as inhibitors; 4.4% of 360,000 active; AID 504333, 2011; further: on the % scale 0 is the no-effect control and ±100 the full control effect; nearly all actives have a fitted effect of over 60% in size
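AlphaScreen displacement: compounds (up to 110uM) incubated 30 min at room temperature with a preformed 50 nM BAZ2B/50 nM biotinylated H3K14Ac peptide complex in PBS pH 7.4 with Tween-20. Donor and acceptor beads at 10 ug/mL final added, 20 min light-protected before reading.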
HP1b binding inh: HTS for Inhibitors of HP1-beta Chromodomain Interactions with Methylated Histone Tails | Chromobox protein homolog 1 (Homo sapiens), P83916 | AlphaScreen HP1-beta / biotin-H3K9me3 peptide binding | Potency, µM (top dose mostly 114 µM), without a hit: at the highest dose activity change, negative = inhibition, actives largely listed as inhibitors | 0.56% of 390,000 active | AID 540317, 2011; further: nearly all actives have a fitted effect of over 70% in size
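Compound inhibition of the preformed complex between 50 nM HP1-beta and 50 nM biotinylated H3K9me3 peptide was read by AlphaScreen. Buffer was PBS pH 7.4 with 0.01% Tween-20. Incubations ran 30 min at room temperature, with 10 ug/mL donor/acceptor beads.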
JMJD2A Tudor: qHTS Assay for Inhibitors of JMJD2A-Tudor Domain. Potency, µM (doses to about 114 µM), without a hit: at the highest dose activity change, negative = inhibition, hits mostly inhibitors. AlphaScreen JMJD2A-Tudor / H3K4me3 peptide binding. AID 504339, 2011. 4.4% of 390,000 active. Lysine-specific demethylase 4A (Homo sapiens), O75164; further: on the % scale 0 is the no-effect control and ±100 the full control effect; nearly all actives have a fitted effect of over 50% in size
Target sequence (O75164 whole entry, looked up, the tested form may be a part): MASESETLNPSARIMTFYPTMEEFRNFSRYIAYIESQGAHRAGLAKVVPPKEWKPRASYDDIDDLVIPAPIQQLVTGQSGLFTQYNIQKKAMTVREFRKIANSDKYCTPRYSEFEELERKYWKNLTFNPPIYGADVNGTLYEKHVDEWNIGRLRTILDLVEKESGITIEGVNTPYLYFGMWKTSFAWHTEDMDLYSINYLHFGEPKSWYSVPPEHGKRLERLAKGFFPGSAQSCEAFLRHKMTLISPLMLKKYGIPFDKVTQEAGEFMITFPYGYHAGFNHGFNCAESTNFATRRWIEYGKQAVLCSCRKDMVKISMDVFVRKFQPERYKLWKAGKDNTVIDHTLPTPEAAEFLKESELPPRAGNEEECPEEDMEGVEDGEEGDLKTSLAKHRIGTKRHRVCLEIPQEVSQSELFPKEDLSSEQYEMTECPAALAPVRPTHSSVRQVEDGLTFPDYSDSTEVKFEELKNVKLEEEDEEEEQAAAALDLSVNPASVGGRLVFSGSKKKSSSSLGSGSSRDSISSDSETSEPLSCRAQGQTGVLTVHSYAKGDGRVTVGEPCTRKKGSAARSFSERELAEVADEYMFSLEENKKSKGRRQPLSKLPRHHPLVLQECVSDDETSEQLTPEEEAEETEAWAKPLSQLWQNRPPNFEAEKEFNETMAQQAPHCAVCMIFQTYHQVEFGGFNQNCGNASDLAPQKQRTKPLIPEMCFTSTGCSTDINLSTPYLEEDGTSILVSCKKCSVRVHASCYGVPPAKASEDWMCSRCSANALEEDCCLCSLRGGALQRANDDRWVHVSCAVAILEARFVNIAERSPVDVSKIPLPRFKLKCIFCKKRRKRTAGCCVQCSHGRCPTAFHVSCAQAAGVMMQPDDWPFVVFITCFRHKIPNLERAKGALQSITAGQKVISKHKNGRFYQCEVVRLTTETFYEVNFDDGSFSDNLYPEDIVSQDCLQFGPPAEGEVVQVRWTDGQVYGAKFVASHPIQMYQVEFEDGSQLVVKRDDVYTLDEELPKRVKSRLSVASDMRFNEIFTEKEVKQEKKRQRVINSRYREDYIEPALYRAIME
G9a block: qHTS Assay for Inhibitors of Histone Lysine Methyltransferase G9a. Histone-lysine N-methyltransferase EHMT2 (Homo sapiens), Q96KQ7. G9a H3K9 monomethylation, AlphaScreen, 2 h. Potency, µM (titrated, usually from 102 µM), for the others: top-dose activity, negative = inhibition, hits mostly inhibitors. 8.8% of 350,000 active. AID 504332, 2011; further: on the % scale 0 is the no-effect control and ±100 the full control effect; nearly all actives have a fitted effect of over 75% in size
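Compounds were preincubated with 20 nM G9a for 15 min, after which biotinylated H3K9 peptide (500 nM) and SAM (20 uM) started a 2 h room-temperature reaction. Monomethylated product was quantified by antibody-based AlphaScreen chemiluminescence.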
GLS inhibitor: qHTS for Inhibitors of Glutaminase (GLS); 0.21% of 410,000 active; GLS enzymatic activity, qHTS titration; Potency, µM (highest dose often 45.5 µM), for the others: at the highest dose activity change, negative = inhibition, actives largely listed as inhibitors; further: on the % scale 0 is the no-effect control and ±100 the full control effect
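Read-out is an Amplex red fluorescence increase coupled through glutamate oxidase and HRP, measured before and after 30 min room-temperature incubation. hKGA is in 45 mM KH2PO4 (pH 8.2) with 0.02% Tween-20; glutamine added as 1mM solution.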
* marks the source's active call; other numbers are inactive results; ? = inconclusive; / = not tested or not shown; [ ] = dose if it differs, or a comment. The call rests on the fitted dose curve; in most records, active means well fitted curve in the direction sought with a large enough effect; inconclusive means small, poorly fitted or top-dose-only effect, or another doubt; inactive means no such curve, though single readings can be large; an effect the other way counts as inactive or inconclusive. Potency means the concentration at half of the fitted maximal effect.

SMILES	BAZ2B inh	HP1b binding inh	JMJD2A Tudor	G9a block	GLS inhibitor
CN1CCc2c(sc3c2C(=O)NC(c2cn(Cc4ccccc4)c4ccccc24)N3)C1 (stereo not given)	45µM*	?	40µM*	?	?
CCCCN(C(=O)c1ccccc1F)c1c(N)n(CCC)c(=O)[nH]c1=O	-12%	29%	79µM*	8%	1%
CC(C)NC(=O)c1onc(CSc2ccc(Cl)cc2)c1C(=O)O	-31%	32%	-20%	29%[0.501 µM]	7%
Cc1nc(SCC(=O)N(CC(C)C)C2CCS(=O)(=O)C2)c(C#N)c(C)c1C (stereo not given)	10%	40%	-6%	50µM*	-3%
CCOC(=O)C1=C(N)Oc2ccc3ccccc3c2C1c1cccnc1 (stereo not given)	-38%	-15%	?	-41%[59 µM]	2%
COc1cccc(CCC(=O)Nc2cc3c(cc2C(=O)O)OCCCO3)c1OC	-20%	21%	-14%	7.9µM*	16%
Cc1ccc(NC(=O)Cn2c(CCC(=O)O)ccc2-c2ccc(Cl)cc2)cc1	?	34%	-32%	?	8%
CC(C)c1nnc(NC(=O)CCS(=O)(=O)Cc2ccccc2)s1	0%	-16%	1%	28µM*	14%
c1csc(-c2nnc(N3CCOCC3)c3ccccc23)c1	-27%	1%	-2%[11.4 µM]	40µM*	17%
Nc1ccc2nc(CN3CCOCC3)[nH]c2c1	50µM*	35%	?	?	20%
Oc1cccc(/C=N/n2c(C3CCCCC3)n[nH]c2=S)c1	-24%	-20%	32µM*	2µM*	4%
COC(=O)c1[nH]c(C)c(/C(O)=C2\C(=O)C(=O)N(CCN(C)C)C2c2ccco2)c1C (stereo not given)	-1%	35%	-6%	?	0%
CC(=O)NCc1nc2cccnc2n1Cc1ccccc1	4%	29%[57 µM]	-1%	-3%[59 µM]	-2%
COc1cccc(C(=O)NCCS(=O)(=O)N2CCCC2)c1	-2%	20%	-8%	32µM*	1%
O=[N+]([O-])c1c(NCCO)cc(N2CCCCCC2)c2nonc12	-23%	9%	-23%	13%	-3%
COc1ccc(N2Cc3cccc(C(=O)NC(C)CCc4ccco4)c3C2=O)cc1 (stereo not given)	35µM*	?	45µM*	?	0%
CCN1CCN(CC(=O)N/N=C/c2ccc(F)cc2F)CC1	50µM*	?	2.8µM*	2.8µM*	3%
CCC(=O)Nn1c(C2CCC2)nc2ccccc2c1=O	0%	33%	-5%	5%	-10%
O=C(C=Cc1ccco1)c1ccc([N+](=O)[O-])cc1	/	?	?	/	-18%
O=C(CN1C(=O)NC2(CCc3ccccc32)C1=O)Nc1cccc(F)c1 (stereo not given)	-23%	13%	-4%	?	3%
COc1ccc(-n2ccnc(NCc3ccccc3OC)c2=O)cc1	?	-2%	-14%	-36%[59 µM]	4%
COc1cc(/C=N/N=C(\N)c2nonc2N)ccc1O	12%	-29%	-23%	1%	0%
C[C@H](NC(=O)OCc1ccccc1)c1nnc([C@H](Cc2ccccc2)NC(=O)OC(C)(C)C)o1	-4%	29%	-15%	22%[59 µM]	0%
Cc1c(NC(=S)/C=C2\N(C)c3ccccc3C2(C)C)c(=O)n(-c2ccccc2)n1C	?	?	-26%	32µM*	29%
C/C=C/C=C/C(=O)N1CC[C@]23c4ccccc4N[C@H]4N(C)c5cccc6c5[C@]42CCN([C@H]6C2OC2(C)C)[C@H]13 (stereo not given in full)	50µM*	-32%	50µM*	?	21%
SMILES	BAZ2B inh	HP1b binding inh	JMJD2A Tudor	G9a block	GLS inhibitor
O=C(CNS(=O)(=O)c1c(Cl)cccc1Cl)OCC(=O)c1ccc[nH]1	79µM*	16%	-27%	/	-16%
Cc1ccc(C(=O)CN2CCN(c3ccccn3)CC2)c(C)c1	-15%	36%	-19%	40µM*	1%
O=C(NCCCN1CCCC1=O)c1c(O)nc2sccn2c1=O	-34%	10%	35µM*	-8%	1%
Cc1ccccc1NC(=O)/C(C#N)=C/c1ccc(-c2ccc(Cl)c(C(=O)O)c2)o1	-25%	32%	-10%	-22%[59 µM]	-12%
Cc1ccc(F)cc1NC(=O)c1c(-c2ccccc2)noc1C	5%	76%	3%	-9%	3%
C#CCOCCOCCOCCNc1nc(N2CCN(C(=O)CCCCCCCCCCNC(=O)[C@H]([C@@H](C)CC)n3cc(CCCCCN)nn3)CC2)nc(N2CCN(C(=O)CCCCCCCCCCNC(=O)[C@@H]([C@H](C)O)n3cc(C)nn3)CC2)n1	56µM*	?	56µM*	-8%[2.33 µM]	?
Cc1cccn2c(=O)c3cc(C(=O)NC4CCCC4)c(=N)n(Cc4ccc(F)cc4)c3nc12	-1%[57.1 µM]	59%	9%	-1%	-19%
COc1cccc(Nc2ncccc2C(=O)NCc2ccccc2)c1	1%	13%	-25%	8.9µM*	-6%
Cc1occc(=O)c1OCc1ccccc1	?	25%	-6%	14%	3%
Cc1ccc2sc(N(CCCN(C)C)C(=O)CCS(=O)(=O)c3ccccc3)nc2c1C	-31%	48%	-1%	16µM*	2%
Cc1nn(C)c(C(=O)N/N=C/c2cc3c(cc2Br)OCO3)c1Br	-4%	11%	-10%	9%	12%
CNc1c(C(=O)O)ccc2c1C(=O)c1ccccc1C2=O	35µM*	45µM*	-31%	14µM*	1%
CSC1=N/C(=C\c2ccc(C)cc2)C(=O)S1	39%	113%	38%	55%[12.7 µM]	1%
CN(C)CCCN1C(=O)c2cccc3c([N+](=O)[O-])ccc(c23)C1=O	?	1%	-28%	?	4%
Cc1ccc(Oc2ccccc2NC(=O)CN2C(=O)NC3(CCCC3)C2=O)cc1	-2%	6%	-21%	/	1%
CCS(=O)(=O)Nc1c(C(=O)O)[nH]c2ccccc12	-31%	-6%	89µM*	50µM*	-20%
O=C(CSc1nc2cc(C(=O)NC3CCCC3)ccc2c(=O)n1CC1CCCO1)c1ccc(F)cc1 (stereo not given)	-5%	-13%	-14%	0%[59 µM]	-5%
CC(Nc1n[nH]c(=S)[nH]c1=O)C(=O)OCc1ccccc1 (stereo not given)	4%	10%	-24%	-10%[59 µM]	14%
CC1CCN(S(=O)(=O)c2nnc(NC(=O)c3ccc(C(C)C)cc3)s2)CC1	?	-17%	?	14µM*	5%
Nc1[nH]n2c(=O)cc(-c3ccccc3)nc2c1N=Nc1ccc(S(N)(=O)=O)cc1	?	-14%	?	35µM*	20%
COc1ccc(S(=O)(=O)NNC(N)=S)cc1	/	45%	8.9µM*	16µM*	5%
CC(=O)c1c(C)[nH]c(-c2ccccc2)nc1=S	-36%	43%	-3%	3.5µM*	-15%

Assay outcomes from PubChem.
